Reference: the supplement of paper PMC6555819

Legend:
Assay in all cases: PBM binding z-score (relative to random genomic background probes); higher = stronger binding; sequences stand for … in GC…GCGATTGACAGCGTAGAATGAAGG
[1] = test system: FXR:RXRa (NR concentration 270 nM, RXRa partner concentration 90 nM)
Summary of the method: (§1)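 Ligand-free nuclear receptor dimers were bound for 1 h to custom Agilent 4×180K protein-binding microarrays. Detection used antibodies against each partner (one per run). Binding z-scores rest on regression-normalized fluorescence, with random background probes as the reference.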

[2] = test system: LXRa:RXRa (NR concentration 270 nM, RXRa partner concentration 90 nM)
Summary of the method: as §1

[3] = test system: LXRa homodimer (NR concentration 270 nM)
Summary of the method: as §1

[4] = test system: LXRb:RXRa (NR concentration 270 nM, RXRa partner concentration 90 nM)
Summary of the method: as §1

[5] = test system: LXRb homodimer (NR concentration 270 nM)
Summary of the method: as §1

[6] = test system: PPARa:RXRa (NR concentration 270 nM, RXRa partner concentration 90 nM)
Summary of the method: as §1

[7] = test system: PPARg:RXRa (NR concentration 180 nM, RXRa partner concentration 90 nM)
Summary of the method: as §1

[8] = test system: PPARg:RXRa 270nM:90nM, anti-RXR (NR concentration 270 nM, RXRa partner concentration 90 nM)
Summary of the method: as §1

[9] = test system: PPARg:RXRa 30nM:10nM, anti-RXR (NR concentration 30 nM, RXRa partner concentration 10 nM)
Summary of the method: as §1

[10] = test system: PPARg:RXRa 90nM:30nM, anti-RXR (NR concentration 90 nM, RXRa partner concentration 30 nM)
Summary of the method: as §1

[11] = test system: PPARg:RXRa DBDmut IVT, anti-RXR (DBD mutation: RXRa K156A/R161A, NR concentration 270 nM, RXRa partner concentration 90 nM)
Summary of the method: as §1

[12] = test system: PPARg:RXRa IVT, anti-PPARg (NR concentration 270 nM, RXRa partner concentration 90 nM)
Summary of the method: as §1

[13] = test system: PPARg DBDmut:RXRa IVT, anti-PPARg (DBD mutation: PPARg1 K132A/R137A, NR concentration 270 nM, RXRa partner concentration 90 nM)
Summary of the method: as §1

[14] = test system: PPARg DBDmut IVT, anti-PPARg (DBD mutation: PPARg1 K132A/R137A, NR concentration 270 nM)
Summary of the method: as §1

[15] = test system: PPARg homodimer (NR concentration 180 nM)
Summary of the method: as §1

[16] = test system: PXR:RXRa (NR concentration 270 nM, RXRa partner concentration 90 nM)
Summary of the method: as §1

[17] = test system: PXR homodimer (NR concentration 270 nM)
Summary of the method: as §1

[18] = test system: RARa:RXR (NR concentration 270 nM, RXRa partner concentration 90 nM)
Summary of the method: as §1

[19] = test system: RARa homodimer (NR concentration 270 nM)
Summary of the method: as §1

[20] = test system: RARb:RXRa (NR concentration 270 nM, RXRa partner concentration 90 nM)
Summary of the method: as §1

Sequence	PBM binding z-score [1]	PBM binding z-score [2]	PBM binding z-score [3]	PBM binding z-score [4]	PBM binding z-score [5]	PBM binding z-score [6]	PBM binding z-score [7]	PBM binding z-score [8]	PBM binding z-score [9]	PBM binding z-score [10]	PBM binding z-score [11]	PBM binding z-score [12]	PBM binding z-score [13]	PBM binding z-score [14]	PBM binding z-score [15]	PBM binding z-score [16]	PBM binding z-score [17]	PBM binding z-score [18]	PBM binding z-score [19]	PBM binding z-score [20]
CGTCCAATGTCAAGGTCAGTGAAAGAGACTCGAA	2.47	1.92	0.422	1.76	0.286	2.67	0.791	1	-0.104	0.482	0.498	1.27	0.404	-0.348	2.25	2.17	0.697	2.26	0.775	3.69
CCTAGTTGGTCATGAGGTCACACACCGGATATGA	4.57	4.17	2.56	4	0.753	4.65	4.15	4.5	2.25	3.46	2.85	4.41	1.13	0.4	4.56	5.34	2.23	5.4	2.94	4.14
ACTAGCAGGCCAAGTTTGGGTCACTCAGACAAAG	-0.039	0.195	-0.331	0.306	-1.05	1.27	0.233	0.225	-0.237	-0.185	0.651	1.1	-0.577	-0.242	0.405	0.515	-0.504	1.43	-0.139	1.71
TAGCCTAGGTCATTGGGCCAGAATAGTACGCATC	4.53	3.53	0.524	2.31	0.302	4.07	3.79	3.88	1.11	2.46	2.63	3.68	-0.385	-0.0458	1.41	1.51	-0.537	2.26	0.079	3.53
CCTACTGGTCCACGAAAGGTCATTGATTCAGTGA	3.9	4.86	5.19	4.6	1.21	4.38	1.3	3.07	0.699	2.22	0.842	1.87	0.736	-0.00763	4.11	5.53	3.24	5.86	2.86	3.95
CCGACTGGGGCAAAGGTTACTATACTCAGTACGA	1.1	1.13	0.145	1.83	-0.765	4.86	10.7	8.89	8.85	9.45	4.92	5.73	-0.179	-0.335	1.41	1.93	-0.04	3.21	-0.0301	1.86
GCTGACAGGTGAAACGCAGGTAACTCAGGGTGGC	-0.217	0.213	-0.763	-0.392	-0.869	0.868	0.373	-0.307	-0.779	-0.533	1.22	0.804	-0.781	-1.24	-0.522	-0.223	-0.797	0.499	-1.1	0.773
CCTAGCAGGCCAATCAGGGTCACTCAAGGCTTGA	2.6	3.39	-0.0064	3.03	-0.752	3.63	0.949	1.33	-0.454	0.361	1.3	1.7	-0.834	-1.49	0.893	4.07	-0.258	3.42	-0.49	2.36
ATAGCAAGGTGATCGTGAGGTCGTTGATACTAAC	1.34	0.986	0.104	0.673	-0.808	1.47	0.359	0.22	0.0107	-0.0753	0.118	0.727	0.619	0.253	0.565	2.62	0.543	1.98	-0.0537	1.16
ACTAGCAGGCCAAGTTTGGGCCACTCAAACAAAG	-0.478	-0.716	-0.865	-0.61	-1.23	-0.243	-0.254	-0.685	-0.785	-0.814	0.654	0.241	-1.11	-0.696	-1.66	-0.855	-0.899	-0.593	-1.32	0.466
ATCTCTAGGTAAAGATAGTTAAGTGAATGCAAAT	-0.0331	0.0561	-0.0773	0.142	0.643	-0.0582	0.771	0.421	0.415	0.236	1.79	1.42	0.229	1.6	0.449	-0.33	0.0795	-0.0694	0.927	-0.0166
AGAACGAGGGCACCCTGAGTTGATAGCAGAGTAG	0.236	0.52	-0.169	-0.0951	-0.924	1.6	1.55	1.27	0.134	0.693	3.24	2.84	0.579	-0.333	0.0786	1.29	0.283	0.732	-0.996	2.16
CCTATTATTTGACCATAAGGGCAACCGAAGCTCG	1.29	0.777	1.8	1.02	1.25	0.882	0.551	0.728	0.155	0.461	0.801	1.15	0.688	1.57	3.21	0.9	2.77	1.05	4.4	1.64
ATCTCTAGGTGACAAGTTCAGTGAAAGAGAGGAC	0.297	0.503	0.114	0.645	0.171	2.58	3.19	3.1	1.46	2.43	4.9	4.99	1.89	2.47	0.963	1.33	1.38	0.974	0.324	2.12
